# Screening data deposited in PubChem by National Center for Advancing Translational Sciences (NCATS).
# DRD3 agonist: agonists of human D3 dopamine receptor; D3R DiscoveRx beta-arrestin cells, luminescence, 90 min; max activation, %; actives 0.58% (n = 410,000); AID 652048; in the data active = max activation above about 30%; also: 0% is about no effect
# Target sequence (P35462 whole entry, looked up): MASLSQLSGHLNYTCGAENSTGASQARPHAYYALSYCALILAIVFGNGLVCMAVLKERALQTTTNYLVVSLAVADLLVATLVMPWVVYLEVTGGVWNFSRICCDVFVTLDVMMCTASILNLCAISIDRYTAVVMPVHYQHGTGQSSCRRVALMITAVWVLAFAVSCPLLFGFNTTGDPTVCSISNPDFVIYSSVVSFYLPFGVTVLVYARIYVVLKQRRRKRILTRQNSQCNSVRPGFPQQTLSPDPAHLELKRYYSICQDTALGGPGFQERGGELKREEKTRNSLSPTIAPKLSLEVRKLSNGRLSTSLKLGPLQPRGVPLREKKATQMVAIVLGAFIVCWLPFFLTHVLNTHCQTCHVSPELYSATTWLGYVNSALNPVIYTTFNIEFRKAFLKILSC
#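 Agonist mode: compounds and dopamine controls were applied to plated cells for 90 min at 37 degrees C after an overnight attachment at 1500 cells/well. Luminescent read-out followed 30 - 60 minutes at room temperature with DiscoveRx detection reagent.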
# D3 antag: D3 dopamine receptor (human) antagonism. max response, negative = inhibition, %. AID 652054. D3R cells, DiscoveRx beta-arrestin luminescence, antagonist mode; hits give low values. actives 2.5% (n = 360,000); in the data active = max response below about -50%; inconclusive = no clear call, values can overlap the other calls; also: % is scaled to controls: 0 for no effect and ±100 for the full control effect
#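 Cells plated overnight at 1500 cells/well, then exposed to library compounds with dopamine controls for 90 minutes at 37 degrees C. DiscoveRx reagent added for 30–60 minutes at room temperature; luminescence read, quantitative HTS format.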
# a7 integrin act: activates integrin-mediated alleviation for muscular dystrophy; alpha7betagal myoblasts, beta-gal FDG fluorescence, 48 h; Potency, µM (highest dose often 38.3 µM), inactives show top-dose activation, usual class: activators; actives 0.064% (n = 350,000); AID 624291; active = well fitted activation curve with a large enough effect; inconclusive = small, poorly fitted or top-dose-only effect; inactive = no such curve, though single readings can be large or run the other way;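 also: potency is read from the fitted curve at half-maximal effect; 100% = response of the positive control SU9516; nearly all actives have a fitted effect of over 60% in size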
#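 alpha7betagal+/- myoblasts (passage 13, 250/well) treated 48 h at 37C with compounds at 1:260 dilution of DMSO stock. Lysed, then beta-galactosidase activity read as FDG fluorescence (ex 480/em 540) after 30 min, with pre-read for autofluorescence.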
# The depositor's hits bear a star; u = inconclusive; x = no result given; [ ] = another dose, or the depositor's remark. Hits are enriched below; roughly 2.9% of the tested compounds scored in any of these assays.
SMILES,DRD3 agonist,D3 antag,a7 integrin act
O=[N+]([O-])c1cc(Br)ccc1NS(=O)(=O)c1ccccc1,2,-10,9%
COc1ccc(NC(=O)Cc2ccc(Cl)c(Cl)c2)cn1,0,-5,-7%
c1ccc(-n2nnnc2NCCc2c[nH]c3ccccc23)cc1,-3,-52*,-9%
Cc1ccccc1-n1c(=O)n(Cc2ccc(C(=O)O)cc2)c(=O)c2[nH]cnc21,8,6,15%
O=C(COC(=O)c1cc([N+](=O)[O-])ccc1N1CCOCC1)c1ccccc1,-8,6,1%
COc1ccccc1NC(=O)COc1ccc(/C=N/NC(=O)c2cccnc2)cc1,-2,24,0%
CN1CCC(Oc2ccccc2Sc2ccccc2)CC1,-7,-63*,-51%
COc1ccc(NC(=O)c2cc(-c3ccc(F)cc3OC)n[nH]2)cc1OC,-4,0,x
C#CCOCCOCCOCCNc1nc(N2CCN(C(=O)CCCCCCCCCCNC(=O)[C@H](CCCCN)n3cc(C[C@@H](C)CC)nn3)CC2)nc(N2CCN(C(=O)CCCCCCCCCCNC(=O)[C@H](CCCCN)n3cc(C[C@@H](C)CC)nn3)CC2)n1,-18,-51*,-41%
CN1CCc2c(sc(NC(=O)c3ccc([N+](=O)[O-])o3)c2C(N)=O)C1,-14,-56*,-57%
O=C(NC1CCCCC1)N1CCCCCC1,-2,-4,0%
O=C(COc1ccc2ccc(=O)oc2c1)N1CC[C@@]2(O)CCCC[C@H]2C1,-5,4,0%
CCOC(=O)c1c(C)[nH]c(C)c1S(=O)(=O)N(C)CC(=O)Nc1ccc(C)c(N(C)C)c1,8,x,x
Cc1ccc2c(c1)C(=O)C(=O)N2c1ccc(Cl)cc1,-56,-55*,25%
COc1cc2[nH]c(=S)n(Cc3ccc(C)cc3)c(=O)c2cc1OC,15,21,3%
CC(C)C[C@@H](CN)NC(=O)c1nc[nH]c1C(=O)N[C@@H](C)C(=O)CNC[C@H](CC(C)C)NC(=O)c1nc[nH]c1C(=O)N[C@@H](CC(=O)O)C(=O)O,0,-24,37%
N#Cc1ccc(CSc2nc(N)cc(N)n2)cc1,-11,-55*,-22%
CCOC(=O)CN(c1sc(C)c(C)c1C(=O)OCC)S(=O)(=O)c1ccc(C)cc1,0,-17,-13%
Clc1ccc(Nc2c3c(nc4ncnn24)CCC3)cc1,4,10,-13%
CC(=O)Nc1ccc(SC[C@H](Cc2ccccc2)N2CC[C@@H](O)CCC2=O)cc1,-8,-2,-25%
CCOC(=O)N1CCN(C(=O)CSCC(=O)Nc2nc(-c3ccc(OC)cc3)cs2)CC1,-13,6,-20%
CCOc1ccccc1CN1CCN(Cc2cccc3c2OCO3)CC1CCO (stereo not given),-2,-24,-9%
O=C(Nc1ccccc1F)N(CCCN1CCOCC1)Cc1cc2cc3c(cc2[nH]c1=O)OCCO3,2,-55*,10%
O=C(CN1C(=O)COc2ccc(S(=O)(=O)N3CCCCCC3)cc21)N1CCN(c2ccccc2)CC1,-8,x,x
Cc1ccc(OCCCCn2ccnc2)c([N+](=O)[O-])c1,-2,-20,8%
SMILES,DRD3 agonist,D3 antag,a7 integrin act
O=C(CC1NCCc2ccccc21)Nc1ccc(Oc2ccccc2)cc1 (stereo not given),15,u,-18%
CSc1ccc2c(c1)N(CCC1CCCCN1C)c1ccccc1S2 (stereo not given),-82,-89*,x
CCOc1ccc(/C=N/Nc2ccccn2)cc1,-1,0,11%
COc1ccc(N2CCN(CC(O)COc3cc(C)cc(C)c3)CC2)cc1 (stereo not given),-10,1,-22%
Cc1ccc(SCC(=O)OCC(=O)NCCc2ccccc2)cc1C,-12,8,-9%
COc1cc(NC(=O)C2C3C=CC(C3)C2C(=O)O)c(OC)cc1Cl (stereo not given),4,-86*,15%
COc1ccc(/C=C/C(=O)O/N=C(\N)c2ccccc2)cc1OC,2,6,-35%
CCc1nnc(NC(=O)CSc2nnc(CNc3ccc(C)cc3)n2C)s1,5,-5,0%
CN(CCOc1ccc(Cl)cc1)CC(O)c1ccccc1 (stereo not given),-9,-52*,-3%
O=C1CN(C(=O)COC(=O)[C@@H]2CC(O)CN2S(=O)(=O)c2ccc(Cl)cc2)c2ccccc2N1 (stereo not given in full),-2,-20,11%
CC(CC(=O)O)Nc1ccccc1O (stereo not given),2,4,35%
Cc1cc(N2CCN(C3CCCCC3)CC2)nc2cccc(O)c12,-10,-84*,20%
Cc1ccc(Cl)c(OCCCN(C)Cc2ccccc2)c1,-22,u,-27%
O=C(NC1CCCC1)C(c1c[nH]c2ccccc12)N(C(=O)Cn1nnc(-c2ccc(Cl)cc2)n1)c1ccccc1 (stereo not given),-4,u,u
Cc1ccc(NC(=O)C2=CC(c3ccc4c(c3)OCO4)=NS(=O)(=O)N2C)cc1,-17,x,x
CC(C)(C)c1ccc(-c2nc(SCCCOc3ccccc3)n3[nH]c(=O)cc3n2)cc1,14,x,x
Cc1ccc(-c2nc(CS(=O)(=O)CC(=O)N3CCc4ccccc4C3)c(C)o2)cc1,-7,-26,-1%
c1ccc(N2CCOCCOCCOCCOCC2)cc1,10,-1,-10%
CC(C)c1ccc(O)c(NC(=O)c2cccnc2)c1,-13,-19,3%[7.66 µM]
COc1cc(NC(=O)NCC2CCN(Cc3ccccc3Cl)CC2)cc(OC)c1OC,-12,-7,8%
CC(C)CN(C(=O)COC(=O)CNC(=O)c1ccc(Cl)cc1)C1CCS(=O)(=O)C1 (stereo not given),2,11,-4%
CNC(=O)/C(C#N)=C/c1c(N2CCN(c3cccc(Cl)c3)CC2)nc2c(C)cccn2c1=O,-39,-57*,5%
COc1ccc(C(CNC(=O)COc2ccc(C)cc2)N2CCCCC2)cc1 (stereo not given),-27,x,x
COCCCNCCCCOc1c(Cl)cc(C)cc1Br,-10,-77*,-16%
COC(=O)C1=C(C)NC2=C(C(=O)CC(c3cccs3)C2)C1c1ccsc1 (stereo not given),-12,u,-40%
SMILES,DRD3 agonist,D3 antag,a7 integrin act
c1ccc(-c2csc(CN3CCCCC3)n2)cc1,-17,-50*,14%
Oc1c(Cl)cc(Cl)c2cccnc12,-8,-61*,-21%
CCCCCCc1cc2cc(C(=O)Nc3ccccc3)c(=O)oc2cc1O,51*,51,-4%
Cc1ccc(NC(=O)CNC(C)c2ccccc2)cc1 (stereo not given),-11,u,-35%
CC(C)(C)c1ccccc1OCCOCCSc1ncccn1,-3,4,1%
CCc1ccc2c(CN3CCN(S(=O)(=O)c4cccs4)CC3)cc(=O)oc2c1,-6,-75*,28%
O=C1C=CC(=O)c2c(O)c(N3CCN(CCO)CC3)c(Cl)c(O)c21,-25,-121*,-55%
CC(=O)/C(=N\Nc1cccc(Cl)c1)Sc1nnc(-c2ccccc2)n1-c1ccccc1,-20,-54*,8%
Cc1ccccc1NC(=O)c1ccc(Nc2c([N+](=O)[O-])cc([N+](=O)[O-])c3ccccc23)cc1,-10,-71*,18%
O=S1(=O)C=C(Sc2nc3ccccc3s2)c2ccccc21,-9,-98*,-68%
Cc1nc2ccccc2n1Cc1ccc(Br)cc1,-2,11,-47%
COc1ccc(C(=O)Nc2nc(N3C(=O)c4ccccc4C3=O)n(-c3ccccc3)n2)cc1,-6,-91*,-27%
COC(=O)c1ccc(COc2ccc(/C=N/O)cc2OC)o1,2,-4,-19%
